Rows were chosen to be rich in hits. Some 11% of all compounds tested hit in one or more screens of this group.
ALDH1A1 inh – qHTS Assay for Inhibitors of Aldehyde Dehydrogenase 1 (ALDH1A1). 220,000 compounds, 7.3% hits. Potency, µM (top dose mostly 75.3 µM), hits mostly inhibitors. AID 1030, 2008. Purified ALDH1A1, NADH fluorescence, propionaldehyde substrate
Target sequence (P00352 whole entry, looked up): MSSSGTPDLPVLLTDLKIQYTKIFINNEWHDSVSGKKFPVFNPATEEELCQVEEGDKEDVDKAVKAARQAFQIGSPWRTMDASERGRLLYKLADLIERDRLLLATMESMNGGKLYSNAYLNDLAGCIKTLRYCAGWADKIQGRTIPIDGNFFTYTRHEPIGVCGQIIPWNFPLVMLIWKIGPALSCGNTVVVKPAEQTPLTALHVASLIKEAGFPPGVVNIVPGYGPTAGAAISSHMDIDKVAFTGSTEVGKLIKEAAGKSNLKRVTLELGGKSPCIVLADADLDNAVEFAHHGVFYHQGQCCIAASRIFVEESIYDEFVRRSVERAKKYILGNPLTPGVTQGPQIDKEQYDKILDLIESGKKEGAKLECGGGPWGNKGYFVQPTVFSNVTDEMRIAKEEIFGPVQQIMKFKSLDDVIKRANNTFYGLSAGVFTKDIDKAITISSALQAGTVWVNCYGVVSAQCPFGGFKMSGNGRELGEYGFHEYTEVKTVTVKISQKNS
PNC inhibitor – High Content Assay for Compounds that inhibit the Assembly of the Perinucleolar Compartment. PC3M PTB-GFP, PNC prevalence imaging, 16 h; stronger effect = lower value. activity change (PNC), negative = inhibition, % at 10 µM. 140,000 compounds, 3.1% hits;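 active = readout at or below -70, meaning at least 70% loss of cells showing the perinucleolar compartment, a nuclear body marking cancer cells; inconclusive = readout between -30 and a set limit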
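PC3M cells stably expressing PTB-GFP, 750–1000 cells/well, treated 16 h at 37 °C with compound (23 nl of library stock), in duplicate. After paraformaldehyde fixation and Hoechst stain, imaged at 20x; PNC prevalence scored by image analysis.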
HPGD block – qHTS Assay for Inhibitors of HPGD (15-Hydroxyprostaglandin Dehydrogenase). purified HPGD, NADH fluorescence kinetic, PGE2 substrate. Potency, µM, hits mostly inhibitors. 150,000 compounds, 4.3% hits. 15-hydroxyprostaglandin dehydrogenase [NAD(+)] (Homo sapiens), P15428
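NADH formation kinetics: reaction with 30 uM PGE2 and 1 mM NAD+ (final), 20 nM enzyme, Tris-HCl pH 8 with Tween 20, after 15 min compound preincubation at room temperature. Fluorescence change, last versus first of five reads.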
A number is an active result; - = inactive; ? = inconclusive; . = no result shown; [ ] = another dose, or the depositor's remark. Unless noted, calls come from the whole dose curve; as a rule, active = well fitted inhibition curve with a large enough effect (not every such curve was filed as active); inconclusive = small, poorly fitted or top-dose-only effect, or another doubt; inactive = no such curve, though single readings can be large or run the other way.

SMILES | ALDH1A1 inh | PNC inhibitor | HPGD block
Cc1oncc1C(=S)Nc1ccccc1 | ? | -91.8 | -
COc1ccc(/C=N/NC(=O)c2[nH]c(C)c(C(=O)N/N=C/c3ccc(OC)cc3)c2C)cc1 | - | ? | -
Cc1cccc2cc(CN(C(=O)c3cnccn3)C3CCCCC3)c(Cl)nc12 | - | - | -
C/C(=N\NC(=O)COc1ccc([N+](=O)[O-])cc1)C(C)(C)C | 20µM | - | -
NCCC[C@@H](CC(=O)N[C@@H]1CCNC[C@H]1C(=O)N[C@H](CC(=O)N[C@@H](CCC(=O)O)CC(=O)O)Cc1c[nH]c2ccccc12)NC(=O)C[C@H](Cc1c[nH]c2ccccc12)NC(=O)[C@@H]1CNCC[C@H]1N | - | . | -
CCOc1ccc(C2=NNC(c3cccs3)=Nc3ccc(OCC)cc32)cc1 | - | - | -
NC(N)=NCC(O)CN(c1ccccc1)c1ccccc1 (centres undefined) | - | . | .
COc1ccccc1NS(=O)(=O)c1cc(NC(=S)NCCN2CCOCC2)ccc1N1CCOCC1 | 25µM | - | 18µM
Cn1cc(C(=O)N/N=C/C(Br)=C/c2ccccc2)ccc1=O | ? | - | 28µM
Cc1cc(SCC(=O)c2cccs2)n2nc(C)c(-c3ccccc3)c2n1 | - | - | ?
CCN1C(=O)N[C@@H](c2ccco2)C(C(=O)OC)=C1C | -[13.5 µM] | . | -
O=C(O)c1ccccc1CN1CCC[C@@H](C(=O)O)C1 | -[13.5 µM] | . | -
CCN1C(=O)C(O)(CC(=O)c2cccc(-n3cccc3)c2)c2ccccc21 (centres undefined) | 4.47µM | . | .
CCN(CC)S(=O)(=O)c1ccc(C(=O)NCc2cccs2)cc1 | - | ? | -
CCOC(=O)/C(C#N)=C1/C=CN(C)C=N1 | 14.1µM | - | 25.1µM
O=C(NCc1nnc(SCC(=O)N2CCCc3ccccc32)n1-c1ccccc1)c1cccc2ccccc12 | ? | - | -
CCOc1cc(/C=C2\C(=O)N(CCc3ccc(OC)c(OC)c3)C(C)=C2C(=O)OC)ccc1O | 11µM | - | ?
COc1ccc2nc(NC(=O)CSc3ccccc3)sc2c1 | 28µM | ? | -
Cn1c(N)c(C(=O)COC(=O)CSc2ccc(Cl)cc2)c(=O)n(C)c1=O | - | - | -
N#Cc1cccc(NC(=O)CSc2ccccc2)c1 | - | - | -
CCN1C(=O)/C(=C\c2ccco2)C(C(=O)OC)=C1C | - | - | -
CC(=O)OC[C@@H]1O[C@H](C/C=N\O[C@@H](C)c2cn([C@H]3COC[C@H]3O)nn2)C=C[C@@H]1OC(C)=O | -[13.5 µM] | . | .
C/C(=N\NC(=O)CSc1nc(C)cc(C)n1)c1ccc([N+](=O)[O-])cc1 | - | . | .
CN(/C=C/c1c([N+](=O)[O-])c(=O)n(C)c(=O)n1C)c1ccccc1 | - | . | .
CCOc1cc(/C=C/C(=O)O)ccc1OCCO | - | . | .
SMILES | ALDH1A1 inh | PNC inhibitor | HPGD block
CN(C(=O)COc1ccccc1C(=O)NCCc1ccccc1)c1ccccc1 | - | -100 | -
C=CCOc1ccc(C2NC(=S)NC3=C2CCc2ccccc23)cc1 (centres undefined) | 1µM | . | .
O=C(CN1CCOCC1)Nc1nc2cc([N+](=O)[O-])ccc2s1 | ? | - | -
O=C(O)c1cc(S(=O)(=O)NCc2ccco2)c(Cl)cc1Cl | 20µM | - | -
CCC(C)(C)n1nnnc1CN1CCC(NC(=O)c2ccccc2C)CC1 | ? | -100 | -
COc1ccc(/C=C2/C(=O)N(CC3CCCO3)C(=S)N2C)c(OC)c1 (centres undefined) | 13µM | - | -
CCCCN1C(=O)C2NN=C(C(=O)OC)C2C1=O (centres undefined) | - | - | -
O=C(NC(=S)Nc1ccc(F)cc1)c1ccc2c(c1)OCCO2 | 13µM | . | .
CCCCC[C@H](O)/C=C/C=C\C/C=C\C/C=C\CCCC(=O)O | - | . | -
O=C(CCC(=O)c1cccs1)Nc1ccccc1F | - | - | -
CCOC(=O)N1CCC(=NNC(=O)c2ccc(O)cc2)CC1 | ? | ? | -
Cc1ccc(C(C)C)c(OCCNC(=S)Nc2cccc3ccccc23)c1 | - | - | -
CN(CCOc1ccc(-c2ccn(S(=O)(=O)c3cccc4ccccc34)n2)cc1)c1ccccn1 | - | -89 | -
CC(C)OC(=O)c1cccc(-c2ccc(C=O)o2)c1 | 6.3µM | -108 | -
CCOc1cc2[nH]c(=O)n(CCCC(=O)N(C)Cc3ccccc3)c(=O)c2cc1OCC | - | . | .
CC1(C)Cc2c(sc3c2c(=N)n(Cc2ccco2)c(=O)n3Cc2ccccc2)CO1 | ? | - | -
CCCCCN1C=CC=C/C1=C\C=C(C#N)C#N | 0.45µM | . | .
O=C(NC1=C(Nc2ccc(Cl)cc2)C(=O)c2ccccc2C1=O)c1ccccc1 | - | - | -
COc1cccc(NC(=O)COC(=O)c2ccc(S(=O)(=O)NCc3ccco3)cc2)c1 | - | - | -
CC(=O)c1cc(F)c(N2CCN(C(=O)c3ccco3)CC2)cc1C | ? | - | -
O=C(CCCCC(=O)N1CCN(c2ccccc2)CC1)N1CCN(c2ccccc2)CC1 | - | - | -
COc1ccc(OCC(=O)Nc2ccc(N3CCOCC3)cc2)c([N+](=O)[O-])c1 | 28.2µM | . | .
CCCc1cc(=O)[nH]c(SCc2nc3ccc([N+](=O)[O-])cc3[nH]2)n1 | - | - | 18µM
NC(=O)C1CCN(C(=O)c2cc3ccccn3n2)CC1 | - | ? | -
CN(C)c1ccc(C(=C2C=CC(=[N+](C)C)C=C2)c2c(O)c(S(=O)(=O)O)cc3cc(S(=O)(=O)O)ccc23)cc1 | 3.5µM | . | -
SMILES | ALDH1A1 inh | PNC inhibitor | HPGD block
Cc1ccc([N+](=O)[O-])cc1S(=O)(=O)N1CCNCC1 | - | . | .
CCC(C)NS(=O)(=O)c1cccs1 (centres undefined) | - | - | -
CCOC(=O)C(CO)(NC(C)=O)C(=O)OCC | - | - | -
Cc1cc(C)c(S(=O)(=O)N2CCCOC2CNC(=O)C(=O)NCc2ccco2)c(C)c1 (centres undefined) | - | - | -
O=C(Nc1ccc(OC(F)(F)F)cc1)c1ccc(S(=O)(=O)N2CCOCC2)o1 | - | . | .
Cc1ccc(CS(=O)(=O)Cc2ccc(C(=O)NCCCN3CCOCC3)o2)cc1 | - | - | -
COc1ccc(/C(O)=C2/C(=O)C(=O)N(CC3CCCO3)C2c2cccc(OC)c2)cc1 (centres undefined) | - | - | -
Cc1cc(S(=O)(=O)NCc2ccco2)c(C)s1 | - | ? | -
O=C(N1CCOCC1)N1CCN(S(=O)(=O)c2ccccc2)C1 | - | - | -
CC1(C)OCC(CSC2=C(SCC3COC(C)(C)O3)C(=O)c3ncccc3C2=O)O1 (centres undefined) | 2.51µM | . | 3.55µM
O=C(NC(=S)N1CCN(c2ccc(Cl)cc2[N+](=O)[O-])CC1)c1ccco1 | - | -81.4 | ?
O=C(O)c1nn(CC(=O)N(C2CCCCC2)C2CCCCC2)c(=O)c2ccccc12 | - | . | .
CC(=O)Nc1ccc(Cc2ccncc2)cc1 | - | - | -
CCOC(=O)c1c(NC(=O)COC(=O)CNC(=O)c2ccco2)sc(C)c1C | - | ? | -
CCCn1c(CCc2ccccc2)n[nH]c1=S | - | . | .
